VLA-4 inh: inhibition in a human VLA-4 binding assay. VLA-4 expressing cells, ligand binding flow cytometry. inhibition, % (about 7 µM as worked out from the volumes in the protocol). 330,000 compounds, 0.2% hits. AID 2557; in the data active = inhibition above about 50%
CaV13 FRET inh: Disruptors of the CACNA1D IQ motif to Ca2+-dependent inactivation inhibitor domain association, primary screening, Förster resonance energy transfer in intact living …; HEK cells, CFP/YFP FRET ICDI-IQ, plate reader, 10 min; percent FRET-ratio fall versus neutral wells; inhibition, % at 12.3 µM; 340,000 compounds, 0.098% hits;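 active = mean replicate inhibition of at least 30% and at least 1% of replicates passing that level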;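 note: 0% = median of the neutral control wells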
ABCB6 inh MLPCN: human ABCB6 transporter inhibition | Q9NP58 | K562-ABCB6 porphyrin accumulation, flow cytometry, 1 h; stronger effect = lower value | fluorescence ratio to DMSO, % at 10 µM | 360,000 compounds, 0.19% hits | AID 602162;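 active = fluorescence ratio to DMSO below 75%, the collection mean minus 3 SD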;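 note: signal is porphyrin accumulated inside mitochondria; 100% equals median channel fluorescence of DMSO control wells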
Exocytosis inh: lytic granule exocytosis inhibition | TALL-104 LAMP-1 surface exposure, flow cytometry; cells stimulated with thapsigargin and PMA | inhibition, % at 10 µM | 360,000 compounds, 0.66% hits | AID 651702;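 active = inhibition above about 55%, limit read from the data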
ABCB6 inh CP1: inhibitors of human ABC transporter ABCB6; shares compounds with ABCB6 inh MLPCN; 700 tested, under 10 active; ratio response (% of DMSO), % at 10 µM; K562-ABCB6 porphyrin accumulation, flow cytometry, 1 h; stronger effect = lower value;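 active = repeat-averaged ratio response below 75% of DMSO, the collection mean minus 3 SD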;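 note: median porphyrin fluorescence at 575 nm with 488 nm excitation from mitochondria; lower ratio means less porphyrin signal so ABCB6 inhibition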
K562 vector FC: counter-screen for ABCB6 inhibitors: effect in vector-only K562 cells; shares compounds with ABCB6 inh MLPCN; K562 empty-vector cells, flow cytometry fluorescence, 1 h; percent response (fluorescence), % at 100 µM; 25 tested, under 10 active;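 active = compounds whose half-maximal effective concentration is below 100 µM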
* marks the source's active call; other numbers are inactive results; nt = no result shown. Sampled rows, rich in hits. Any-hit rate of the full collection: about 1.1%.

SMILES | VLA-4 inh | CaV13 FRET inh | ABCB6 inh MLPCN | Exocytosis inh | ABCB6 inh CP1 | others
COc1ccc(NC(=O)COC(=O)CCCC2=NS(=O)(=O)c3ccccc3N2)cc1 | 5 | -7 | 102 | 1 | 100
O=C(CCN1CCCCC1)c1ccccc1 | 6 | -7 | 100 | 2 | nt
C[C@H](CO)N1C[C@H](C)[C@@H](CN(C)S(C)(=O)=O)Oc2ccc(NC(=O)Nc3ccccc3)cc2C1=O | 12 | -11 | 98 | 3 | nt
Cc1c(C(=O)Nc2ccccc2F)sc2nc3n(c(=O)c12)CCC3 | -11 | -3 | 98 | -2 | 98
CN1CCN(C(=O)CCc2nnc3ccc(N4CCC5(CC4)OCCO5)nn23)CC1 | -4 | -5 | 97 | -2 | 100
Cc1ccc(OCC(=O)Nc2ccncc2)cc1C | nt | -5 | 74* | -2 | 99
COc1ccc(C(=O)NCC(C)NC(=O)c2ccc(OC)cc2)cc1 (stereo not given) | 4 | -3 | 100 | 53 | nt
COCCNC(=O)c1cc2nc(-c3ccccc3)cc(C)n2n1 | 3 | 10 | 68* | 0 | 99
COc1cccc(-c2sc3ccc(OC)cc3c2-c2ccc(C(N)=O)cc2)c1 | 26 | -6 | 99 | 0 | nt
COC(=O)[C@]1(Cc2ccccc2)N[C@H](CN(C)C(=O)NC(C)C)[C@@H]2C(=O)N(Cc3ccccc3)C(=O)[C@@H]21 | -7 | -5 | 100 | 1 | nt
C[C@H](c1ccccc1)N1C[C@@H](COCc2ccccc2)Oc2cccc(Oc3ccccc3)c2S1(=O)=O | nt | -8 | nt | nt | nt
O=C(Nc1ccc(Cn2cccn2)cc1)c1ccc(COc2ccc(Br)cc2)cc1 | 12 | nt | 72* | -1 | 102
CCCCn1cnc2c(cnn2-c2ccc(Cl)cc2)c1=O | 2 | nt | 62* | 3 | 97
CCOc1ccc(C(=O)N[C@H](C(=O)Nc2ccc(OC)c(S(=O)(=O)N3CCOCC3)c2)C(C)C)cc1 | -1 | -5 | 73* | -4 | 99
Cc1cccc(-n2c(C)cc(/C=C3/C(=N)N4C(c5ccccc5)=CSC4=NC3=O)c2C)c1 | -14 | -15 | 99 | -11 | nt
OC(c1ccccc1)(c1nc(-c2ccc(F)c(Cl)c2)cs1)C(F)(F)F (stereo not given) | nt | -8 | 102 | -1 | nt
C#CCC1c2ccccc2CCN1CC=C (stereo not given) | nt | -4 | nt | nt | nt
Cc1nn(CC(=O)NCc2ccccc2Cl)c(C)c1[N+](=O)[O-] | -2 | -11 | 95 | -2 | nt
CC(C)(C)C(Cn1ccnc1)NC(=O)c1ccc2nc(C3CC3)oc2c1 (stereo not given) | -4 | nt | 98 | 0 | nt
CCc1cccc(NC(=O)c2sc3nc4n(c(=O)c3c2C)CCC4)c1 | -18 | -7 | 94 | 19 | 94
O=C(NCC1CCCO1)C(=O)c1c[nH]c2ccccc12 (stereo not given) | -8 | -5 | 102 | 6 | nt
COc1ccc(C(=O)NCCCOC(C)C)cc1OC1CCN(C(C)=O)CC1 | 11 | -4 | 98 | 7 | nt
CC(=O)c1ccc(NC(=O)CCc2nnc3ccc(N4CCC5(CC4)OCCO5)nn23)cc1 | -116 | -3 | 97 | 0 | nt
CCc1ccc(S(=O)(=O)N2CC(=O)Nc3ccccc32)cc1 | -3 | -10 | 94 | -2 | nt
Cc1nn(Cc2c(F)c(F)c(F)c(F)c2F)c(C)c1NC(=O)c1c(-c2ccccc2)nn(-c2ccccc2)c1C | 18 | -4 | 38* | 0 | 98
SMILES | VLA-4 inh | CaV13 FRET inh | ABCB6 inh MLPCN | Exocytosis inh | ABCB6 inh CP1 | others
O=C(CCc1nc(-c2ccccc2Cl)no1)NC1CCCCC1 | 3 | -19 | 73* | -9 | 99
COc1ccccc1CN(C)C(=O)C(c1ccccc1)c1ccccc1 | -9 | -19 | 73* | 36 | 100
Cc1onc(-c2ccc(Cl)cc2)c1-c1ccnc(SCC(=O)Nc2ccc(C(C)C)cc2)n1 | 26 | -5 | 97 | -4 | nt
CCCCCCSc1cccc(-c2nc3cc(C)ccn3c2NCc2ccccc2)c1 | nt | -11 | 96 | 20 | nt
CC(C)[C@H](CN1CCC[C@H]1CN1C(N)=NC[C@H]1C(C)C)N1C[C@@H](Cc2ccccc2)N(CCCC2CCCC2)C1=N | 26 | nt | 97 | 3 | nt
CC(=O)c1c(C)oc2ccc(NS(=O)(=O)c3ccc(F)cc3C)cc12 | -2 | -7 | 73* | 18 | 101
CC1CCN(S(=O)(=O)c2ccc(NC(=O)c3ccncc3)cc2)CC1 | -41 | nt | 93 | -4 | nt
CCCCc1ccc(S(=O)(=O)NC(=O)C2(C)CCN2C(=O)Cc2ccccc2)cc1 (stereo not given) | nt | -6 | 100 | 1 | 97
COCCN(Cc1ccc(C)cc1)C(=O)[C@@H](Cc1ccccc1)NC(=O)[C@H]1O[C@@H](n2ccc(=O)[nH]c2=O)[C@H](O)[C@@H]1O | nt | -4 | nt | nt | nt
O=C(O)C1C2C=CC(C2)C1C(=O)Nc1cccc(F)c1 (stereo not given) | 17 | -4 | 58* | 0 | 101
CCC(=O)c1ccc(OCC(=O)OCC(=O)N2CCc3ccccc32)cc1 | -4 | -6 | 100 | 2 | nt
O=C(CC1CCCC1)N[C@H](C(=O)N1CCC[C@H]1C(=O)NCCc1ccccc1Cl)c1ccccc1 | nt | -3 | nt | nt | nt
CC(=O)Nc1ccc(NC(=O)c2nc(S(=O)(=O)Cc3cccc(C)c3)ncc2Cl)cc1 | 22 | -7 | 67* | -5 | nt | K562 vector FC=224
CCCN(CCC)CCCNC(=O)c1cc2cc3ccc(Cl)cc3nc2o1 | 7 | -21 | 73* | 36 | 103
Fc1ccc(CN2CCN(c3ncc(Cc4ccccc4)cn3)CC2)c(Cl)c1 | nt | -7 | nt | nt | nt
CCOc1ccc2nc(SCC(=O)NCc3ccccc3OC)[nH]c2c1 | 19 | -3 | 72* | 3 | 103
CCOC(=O)c1c2ccc(OCC(=O)N/N=C/c3ccc(C)cc3)cc2n2ccccc12 | -5 | nt | 105 | -4 | nt
O=C(C[C@H]1C/C=C\C[C@@H](Cc2ccc(F)cc2)C(=O)O[C@@H](c2ccccc2)CNC1=O)N[C@@H](CO)Cc1ccccc1 | 4 | -5 | 98 | -5 | nt
Cc1ccc(C)c(CN2C(=O)CSc3ccc(C(=O)N4CCCC4)cc32)c1 | -9 | -2 | 100 | 2 | nt
CSc1ccccc1NC(=O)c1cc2c(=O)n3ccccc3nc2s1 | 17 | -8 | 102 | 2 | 101
Cc1noc(C)c1S(=O)(=O)N1CCC(C(=O)O)CC1 | 15 | -6 | 100 | 22 | 99
